Test results: PubChem BioAssay (EPA / NIEHS)
Activity calls are given as the source filed them. Rule for the calls: active = hit-call score of the fitted dose curve at least 0.9, where 1 is the maximum; inactive = score below 0.9.

Key:
Details in all cases: mRNA level, 48 h; actives raise or lower the signal
[1] = read-out: adenosine kinase (ADK) gene, ADK (gene 132); assay: LTEA_HepaRG_ADK: Life Technologies and Expression Analysis (LTEA) Assay for adenosine kinase (ADK) gene using HepaRG (AID 2283471)
Outline: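 HepaRG (human liver), 48 h chemical exposure, 8-pt half-log series, top 100 uM, 0.5% DMSO vehicle. Readout: ADK mRNA by qRT-PCR vs housekeeping genes; bidirectional curve fit relative to DMSO baseline.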

BCL2L11 (gene 10018) = assay: LTEA_HepaRG_BCL2L11: Life Technologies and Expression Analysis (LTEA) Assay for Bcl-2 (BCL2L11) gene using HepaRG (AID 2283473)
Outline: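 Read-out is BCL2L11 transcript level by qRT-PCR, normalized to three housekeeping genes and fitted bidirectionally against 0.5% DMSO vehicle. HepaRG cells received chemicals for 48 h in serum-free induction medium, 100 uM down in half-log dilutions.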

[2] = read-out: Apolipoprotein A-V (APOA5) gene, APOA5 (gene 116519); assay: LTEA_HepaRG_APOA5: Life Technologies and Expression Analysis (LTEA) Assay for Apolipoprotein A-V (APOA5) gene using HepaRG (AID 2283474)
Outline: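 Readout is APOA5 transcript level by qRT-PCR on Fluidigm dynamic arrays, normalized to three housekeeping genes. HepaRG cultures received chemicals for 48 h at up to 100 uM (half-log steps, 0.5% DMSO), with gain or loss scored relative to DMSO.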

[3] = read-out: Bcl-2 (BID) gene, BID (gene 637); assay: LTEA_HepaRG_BID: Life Technologies and Expression Analysis (LTEA) Assay for Bcl-2 (BID) gene using HepaRG (AID 2283476)
Outline: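 HepaRG, 48 h exposure, 8-pt half-log series, top 100 uM, 0.5% DMSO vehicle, duplicates. Readout: BID mRNA by TaqMan qRT-PCR; housekeeping-normalized; bidirectional curve fit vs DMSO baseline.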

Caspase-3 (Homo sapiens) = Caspase-3 (Homo sapiens) (UniProt P42574); assay: LTEA_HepaRG_CASP3: Life Technologies and Expression Analysis (LTEA) Assay for cysteine-aspartic acid protease (CASP3) using HepaRG (AID 2283477)
Outline: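 Read-out is CASP3 mRNA level by TaqMan qRT-PCR in human HepaRG cells after 48 h chemical exposure. Eight half-log concentrations topping at 100 uM were tested in 0.5% DMSO; gain or loss was fitted relative to DMSO.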

[4] = read-out: Cytochrome P450 (CYP24A1), CYP24A1 (gene 1591); assay: LTEA_HepaRG_CYP24A1: Life Technologies and Expression Analysis (LTEA) Assay for Cytochrome P450 (CYP24A1) using HepaRG (AID 2283478)
Outline: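 HepaRG, 48 h chemical exposure, 8-pt half-log CRC from 100 uM, 0.5% DMSO vehicle, duplicates. Endpoint: CYP24A1 mRNA by Fluidigm TaqMan qRT-PCR, normalized ACTB/GAPDH/POLR2A; gain/loss fit vs DMSO.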

[5] = read-out: cysteine-aspartic acid protease (CASP8), CASP8 (gene 841); assay: LTEA_HepaRG_CASP8: Life Technologies and Expression Analysis (LTEA) Assay for cysteine-aspartic acid protease (CASP8) using HepaRG (AID 2283480)
Outline: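 qRT-PCR readout of CASP8 mRNA, normalized to three housekeeping genes, after 48 h chemical exposure of HepaRG cells; 8-point half-log series, top 100 uM, 0.5% DMSO vehicle. Bidirectional curve fitting against DMSO baseline.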

[6] = read-out: Cytochrome P450 (CYP2B6), CYP2B6 (gene 1555); assay: LTEA_HepaRG_CYP2B6: Life Technologies and Expression Analysis (LTEA) Assay for Cytochrome P450 (CYP2B6) using HepaRG (AID 2283481)
Outline: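 HepaRG cells plated 48 h, switched to serum-free induction medium, then dosed 48 h (8 points, half-log from 100 uM, 0.5% DMSO). RNA isolated; CYP2B6 expression measured by qRT-PCR; gain or loss fitted relative to DMSO.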

CYP2C9 (gene 1559) = assay: LTEA_HepaRG_CYP2C9: Life Technologies and Expression Analysis (LTEA) Assay for CYP2C9 using HepaRG (AID 2283484)
Outline: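 HepaRG, 48 h dosing, 8-pt half-log series, top 100 uM, 0.5% DMSO vehicle. Read-out: CYP2C9 transcript by TaqMan qRT-PCR, housekeeping-normalized (ACTB/GAPDH/POLR2A). Gain or loss fitted vs DMSO baseline.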

CYP2E1 (gene 1571) = assay: LTEA_HepaRG_CYP2E1: Life Technologies and Expression Analysis (LTEA) Assay for CYP2E1 using HepaRG (AID 2283485)
Outline: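 CYP2E1 transcript was measured by TaqMan qRT-PCR in human HepaRG cultures after 48 h chemical exposure (top 100 uM, half-log steps, 0.5% DMSO vehicle). Housekeeping-gene normalization; gain or loss fitted relative to DMSO baseline.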

[7] = read-out: Cytochrome P450 3A4 (Homo sapiens) (UniProt P08684); assay: LTEA_HepaRG_CYP3A4: Life Technologies and Expression Analysis (LTEA) Assay for CYP3A4 using HepaRG (AID 2283487)
Outline: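 CYP3A4 transcript measured by TaqMan qRT-PCR and normalized to three housekeeping genes after 48 h chemical exposure of human HepaRG cells. Top concentration 100 uM, half-log steps, 0.5% DMSO vehicle; gain or loss fitted against DMSO baseline.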

[8] = read-out: DNA damage-inducible transcript 3 (DDIT3), DDIT3 (gene 1649); assay: LTEA_HepaRG_DDIT3: Life Technologies and Expression Analysis (LTEA) Assay for DNA damage-inducible transcript 3 (DDIT3) using HepaRG (AID 2283488)
Outline: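 qRT-PCR readout (Fluidigm TaqMan), housekeeping-normalized to ACTB, GAPDH, POLR2A. HepaRG cells, 48 h exposure, 8-point half-log series from 100 uM in 0.5% DMSO, duplicates. Gain or loss of signal fitted against DMSO baseline.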

[9] = read-out: Pro-epidermal growth factor (Homo sapiens) (UniProt P01133); assay: LTEA_HepaRG_EGF: Life Technologies and Expression Analysis (LTEA) Assay for Epidermal growth factor (EGF) using HepaRG (AID 2283489)
Outline: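 HepaRG, 48 h dosing, 100 uM top, half-log x8, 0.5% DMSO. Readout: TaqMan qRT-PCR (Fluidigm array), housekeeping-normalized. Gain or loss of signal fit vs DMSO.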

[10] = read-out: Early growth response protein 1 (EGR1) transcription factor, EGR1 (gene 1958); assay: LTEA_HepaRG_EGR1: Life Technologies and Expression Analysis (LTEA) Assay for Early growth response protein 1 (EGR1) transcription factor using HepaRG (AID 2283490)
Outline: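 HepaRG, 48 h exposure, 8-pt half-log series from 100 uM, 0.5% DMSO vehicle; EGR1 transcript by TaqMan qRT-PCR (Fluidigm array), housekeeping-normalized; bidirectional fit relative to DMSO baseline.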

CYP4A11 (gene 1579) = assay: LTEA_HepaRG_CYP4A11: Life Technologies and Expression Analysis (LTEA) Assay for CYP4A11 using HepaRG (AID 2283486)
Outline: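 HepaRG, 48 h chem exposure, 8 conc (100 uM top, half-log), 0.5% DMSO vehicle; qRT-PCR readout, housekeeping-gene normalized; bidirectional curve fit vs DMSO baseline.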

CYP2C8 (gene 1558) = assay: LTEA_HepaRG_CYP2C8: Life Technologies and Expression Analysis (LTEA) Assay for CYP2C8 using HepaRG (AID 2283483)
Outline: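 HepaRG (human liver line), 48 h chemical exposure, 8-pt half-log series from 100 uM, 0.5% DMSO vehicle. Readout: CYP2C8 transcript by qRT-PCR, housekeeping-normalized. Bidirectional fit vs DMSO baseline.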

[11] = read-out: Cytochrome P450 2C19 (Homo sapiens) (UniProt P33261); assay: LTEA_HepaRG_CYP2C19: Life Technologies and Expression Analysis (LTEA) Assay for CYP2C19 using HepaRG (AID 2283482)
Outline: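 Transcript levels of CYP2C19 were quantified by qRT-PCR after HepaRG cells were treated for 48 hours with test chemicals up to 100 uM (eight half-log concentrations, 0.5% DMSO vehicle). Gain or loss of signal was fitted relative to DMSO.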

Measured: AC50

Sequence of Cytochrome P450 3A4 (Homo sapiens) (P08684 whole entry, looked up): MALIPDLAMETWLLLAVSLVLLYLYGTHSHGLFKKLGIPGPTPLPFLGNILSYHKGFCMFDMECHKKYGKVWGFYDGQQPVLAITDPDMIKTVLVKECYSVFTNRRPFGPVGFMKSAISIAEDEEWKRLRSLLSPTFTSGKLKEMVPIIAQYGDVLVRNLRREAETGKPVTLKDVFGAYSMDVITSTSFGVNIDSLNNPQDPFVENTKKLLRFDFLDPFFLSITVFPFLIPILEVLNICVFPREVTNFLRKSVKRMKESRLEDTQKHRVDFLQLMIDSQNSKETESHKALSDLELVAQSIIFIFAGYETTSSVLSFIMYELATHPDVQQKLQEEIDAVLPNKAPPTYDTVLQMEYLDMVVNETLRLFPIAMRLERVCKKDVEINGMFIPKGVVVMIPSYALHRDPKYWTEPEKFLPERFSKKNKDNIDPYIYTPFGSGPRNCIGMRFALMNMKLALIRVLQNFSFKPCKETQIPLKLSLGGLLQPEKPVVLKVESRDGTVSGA
Sequence of Caspase-3 (Homo sapiens) (P42574 whole entry, looked up): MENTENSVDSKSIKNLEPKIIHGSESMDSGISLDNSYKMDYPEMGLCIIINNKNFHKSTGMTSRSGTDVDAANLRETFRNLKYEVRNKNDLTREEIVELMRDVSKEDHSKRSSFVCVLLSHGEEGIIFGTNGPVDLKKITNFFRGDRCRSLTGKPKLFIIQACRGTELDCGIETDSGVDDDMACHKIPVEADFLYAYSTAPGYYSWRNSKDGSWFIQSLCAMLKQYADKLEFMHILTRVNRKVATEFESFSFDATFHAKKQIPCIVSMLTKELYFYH
Sequence of Cytochrome P450 2C19 (Homo sapiens) (P33261 whole entry, looked up): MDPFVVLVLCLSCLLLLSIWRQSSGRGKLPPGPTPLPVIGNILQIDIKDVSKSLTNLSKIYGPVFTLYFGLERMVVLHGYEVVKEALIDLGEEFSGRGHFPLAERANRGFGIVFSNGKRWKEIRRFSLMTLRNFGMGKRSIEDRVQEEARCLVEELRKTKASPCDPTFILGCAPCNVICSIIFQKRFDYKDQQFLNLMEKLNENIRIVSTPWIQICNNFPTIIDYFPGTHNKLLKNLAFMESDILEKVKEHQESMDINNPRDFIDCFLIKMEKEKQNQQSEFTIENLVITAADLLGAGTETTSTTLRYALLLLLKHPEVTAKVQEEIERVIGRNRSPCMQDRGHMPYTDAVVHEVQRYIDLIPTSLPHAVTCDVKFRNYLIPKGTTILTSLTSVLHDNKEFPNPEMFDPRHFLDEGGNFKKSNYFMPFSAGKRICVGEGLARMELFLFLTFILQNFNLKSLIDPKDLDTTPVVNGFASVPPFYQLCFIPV

O=[N+]([O-])c1c(Cl)c(Cl)c(Cl)c(Cl)c1Cl
active: [6] 5.88 µM | CYP2E1 (gene 1571) 34.3 µM
not listed: CYP4A11 (gene 1579) | CYP2C8 (gene 1558) | [11]
inactive: all other assays above

CCN(CC)C(=O)SCc1ccc(Cl)cc1
active: [6] 4.36 µM | CYP2E1 (gene 1571) 27.3 µM | [7] 9.92 µM
not listed: CYP2C8 (gene 1558) | [11]
inactive: all other assays above

CNC(=O)Oc1ccccc1OC(C)C
active: [6] 3.17 µM | CYP2E1 (gene 1571) 22.2 µM | [7] 0.594 µM
not listed: CYP2C8 (gene 1558) | [11]
inactive: all other assays above

O=C(O)CCCOc1ccc(Cl)cc1Cl
active: [1] 50.8 µM | [6] 15.2 µM | CYP4A11 (gene 1579) 10.1 µM
not listed: CYP2C8 (gene 1558) | [11]
inactive: all other assays above

CC(C)OC(=O)Nc1cccc(Cl)c1
active: [3] 7.78 µM | [6] 50 µM
not listed: CYP2E1 (gene 1571) | [11]
inactive: all other assays above

CN1CSC(=S)N(C)C1
not listed: [11]
inactive: all other assays above

OCCOc1ccccc1
active: [6] 50 µM
not listed: CYP2C8 (gene 1558)
inactive: all other assays above

O=C(NC(=O)c1c(F)cccc1F)Nc1ccc(OC(F)(F)C(F)OC(F)(F)F)c(Cl)c1 (centres undefined)
not listed: CYP2C8 (gene 1558) | [11]
inactive: all other assays above

CC(C)N(C(=O)COc1nnc(C(F)(F)F)s1)c1ccc(F)cc1
active: [2] 78.4 µM | CYP2E1 (gene 1571) 42.2 µM
not listed: [11]
inactive: all other assays above

CCc1ccc(C(=O)NN(C(=O)c2cc(C)cc(C)c2)C(C)(C)C)cc1
active: [6] 92.4 µM | CYP2C8 (gene 1558) 12.1 µM | CYP2E1 (gene 1571) 42.4 µM | CYP4A11 (gene 1579) 77.2 µM | [7] 3.75 µM | [10] 50 µM
not listed: [11]
inactive: all other assays above

CCCN(CCOc1c(Cl)cc(Cl)cc1Cl)C(=O)n1ccnc1
inactive: [1] | [3] | Caspase-3 (Homo sapiens) | [4] | [5]
active: BCL2L11 (gene 10018) 12.7 µM | [2] 39 µM | [6] 31 µM | CYP2C9 (gene 1559) 31.9 µM | CYP2E1 (gene 1571) 14.6 µM | CYP4A11 (gene 1579) 18.2 µM | [7] 36.2 µM | [8] 24 µM | [9] 12.1 µM | [10] 27.9 µM

CC1(C)C(C=C(Cl)Cl)C1C(=O)OC(C#N)c1ccc(F)c(Oc2ccccc2)c1 (centres undefined)
active: [6] 18.4 µM | CYP2C8 (gene 1558) 17.1 µM | CYP2C9 (gene 1559) 14 µM | CYP2E1 (gene 1571) 55.3 µM | [7] 10.9 µM | [9] 61.4 µM
not listed: [11]
inactive: all other assays above
